The structures appear in SMILES notation. Hit rate of the full screen: of about 350,000 compounds, about 550 (0.16%) were called active. Cut-off read from the data, not from the text of the source: active = activation mostly above about 9.7% (no sharp cut-off); inconclusive = no clear call, values can overlap the other calls; inactive = mostly below about 3.7%. This excerpt belongs to a sample that is enriched for actives.

The nature of the assay: induces V. cholerae light production without autoinducers, primary screen, BH1578 luxS cqsA deficient, single point (AID 588436). The settings on record: V. cholerae BH1578 lux reporter, luminescence, 6 h, at 18.7 µM; stronger effect = higher value.
Take `NC(c1csc(NC(=O)Nc2cccc(C(F)(F)F)c2)n1)C1CCCCC1` (stereo not drawn): the activation entry was “inactive”. As for `CC(C)CC(N=C1NC(C)(C)Cc2ccccc21)C(=O)O` (stereo not drawn), the figure is -0.478% (inactive); as for `Cc1ccc(C)c(NC(=O)c2cc(-c3cc(C)cc(C)c3O)n[nH]2)c1`, 1.16% (inactive).

As for `Cc1onc(-c2ccccc2)c1C(=O)N1CCN(S(=O)(=O)c2ccccc2C(F)(F)F)CC1`, the activation was -0.206% (inactive). As for `Cc1nc(-c2ccc(Cl)cc2)sc1C(=O)CBr`, the figure is -3.57% (inactive); as for `CCOC(=O)C1(CCOc2ccccc2)CCN(Cc2cc(OC)cc(OC)c2)CC1`, 21.2% (active).

As to `COc1ccc2ccccc2c1CNc1nnnn1C`, the activation entry is “inactive”. With `CCN(C[C@H]1N[C@@](CC)(C(=O)OC)[C@H]2C(=O)N(Cc3ccccc3)C(=O)[C@@H]12)S(=O)(=O)c1ccc(C(F)(F)F)cc1`, the activation entry is “inactive”. Turning to `COc1ccccc1C(=O)NCCn1cc(SCC(=O)NCc2ccco2)c2ccccc21`, the activation is -0.41% (inactive). As for `Cc1c(C(=O)O)nnn1-c1nonc1N`, the figure is 1.08% (inactive); as for `Cc1ccc(S(=O)(=O)NNC(=O)/C=C/c2cccc(F)c2)cc1`, “inactive”. As for `CCOc1ccc(OCc2cccc(C(=O)N(CC)CC)c2)cc1`, the activation was -0.345% (inactive). On to `Fc1c(F)c(C(F)(F)F)c(F)c(F)c1N1CCN(c2ccc3nnc(C(F)(F)F)n3n2)CC1`, for which the activation is 0.463% (inactive). Regarding `COc1ccc(S(=O)(=O)N2CCN(c3cnccn3)CC2)cc1`, the activation was 42.2% (active). The same measure for `CSc1ccc(S(=O)(=O)NCc2ccc(Cl)cc2)cc1`: -1.22% (inactive); for `COc1ccc(C)cc1NC(=O)NCCCCc1ccccc1`: “inactive”. For the molecule `C=CCn1cc(-c2cccc(C(F)(F)F)c2)cc(C#N)c1=O`, the activation was -4.13% (inactive). The same measure for `COc1cccc(-n2c(N)cc(=O)nc2SCC(=O)Nc2cc(C)on2)c1`: 0.462% (inactive); for `COc1ccc(Cl)cc1NC(=O)COC(=O)c1ccc(Br)o1`: 78.5% (active). Turning to `COCC1CCCCN1C(=O)c1cc(COc2ccc(C)c(C)c2)on1` (stereo not drawn), the activation entry is “inactive”. Regarding `Cc1nonc1C1CCCN1Cc1nc(-c2ccc(F)cc2F)oc1C` (stereo not drawn), the activation was 2.27% (inactive).

Consider `CN(CC1CCCO1)S(=O)(=O)c1ccc(C(=O)Nc2ccc([N+](=O)[O-])cc2)cc1` (stereo not drawn), for which the activation result was “inactive”. On to `CS(=O)(=O)N1CCC(C(=O)N2CCN(c3ccccc3)CC2)CC1`, for which the activation result was “inactive”. For the molecule `COCCNc1ncnc2c1ncn2[C@H]1CN(CCN2CCOCC2)C[C@@H](CO)O1`, the activation was -0.715% (inactive). The same measure for `CCN(CC)S(=O)(=O)c1ccc2c3c(cccc13)C(=O)S2`: “inactive”; for `CCOC(=O)c1c(-c2cccc(N)c2)cn2ccccc12`: -1.18% (inactive); for `CCCn1nnnc1NCc1ccc(OC)cc1`: 495% (active).

For the molecule `Cc1nn(C)c(C)c1S(=O)(=O)N1CCC(CO)(Cc2ccc(Cl)cc2)CC1`, the activation is -0.416% (inactive).

On to `Cc1cc(-n2cnc(-c3cn(C)nc3C)n2)no1`, for which the activation result is “inactive”. On to `CCCC(=O)n1nc(NCc2ccc(OC)cc2)nc1NCc1ccc(OC)cc1`, for which the activation entry is “inactive”. As for `CCCNC(=O)C1(C)CCCN(Cc2cccc(C(F)(F)F)c2)C1` (stereo not drawn), the activation result is “inactive”.

On to `O=C(CN1CCCCCC1)Nc1ccc(Br)cc1Br`, for which the activation is -7.69% (inactive). Regarding `COC(CNC(=O)Cn1ncc2ccsc2c1=O)OC`, the activation result is “inactive”. In the case of `COc1ccc(S(=O)(=O)N(C)C[C@H]2Oc3c(NC(=O)Nc4ccc5c(c4)OCO5)cccc3C(=O)N([C@H](C)CO)C[C@@H]2C)cc1`, the activation was 1.22% (inactive). With `CNC(=O)N1c2ccccc2C=Cc2ccccc21`, the activation was -0.261% (inactive). `COc1ccc(OCc2cn3c(C)cc(C)nc3n2)cc1`: the activation was 126% (active).

As to `CCOC(=O)c1nnn(-c2nonc2-n2cccc2)c1CN1CCC(C(=O)OCC)CC1`, the activation result was “inactive”. Take `CN(C)c1ccc(CNC23CN4CN(CN(C4)C2)C3)cc1`: the activation is 54% (active).

Turning to `COc1ccc(C(C#N)N2N=C(C)CC2(C)C)cc1` (stereo not drawn), the activation entry is “inactive”. With `COC(=O)c1ccc(CNC(=O)Cn2cc(C)c(=O)[nH]c2=O)cc1`, the activation was -1.31% (inactive).

Consider `Cc1cccc(-n2c(SCC(=O)Nc3cccc(S(=O)(=O)NC4=NCCCCC4)c3)nc3ccccc3c2=O)c1C`, for which the activation was -0.796% (inactive).

Consider `CC(=O)OCC(COC(C)=O)OC(C)=O`, for which the activation was -1.4% (inactive).

`COc1ccc(N(CC(=O)NC2CCCCC2)C(=O)CNC(=O)c2ccco2)c(OC)c1`: the activation was 16.7% (active). As for `Cc1ccc(C(=O)Cc2nnc(C)s2)cc1`, the activation was -0.621% (inactive). Regarding `CCOP(=O)(OCC)C(Nc1cccc(C)c1)c1ccc(F)cc1` (stereo not drawn), the activation is -0.244% (inactive). On to `Cc1cc(NC(=O)CN2CCC(O)(c3cccc(F)c3)CC2)no1`, for which the activation is -11.8% (inactive).

Turning to `COc1cc(OC)cc(C(=O)Nc2ccc(-c3nc4ccccc4o3)c(O)c2)c1`, the activation is -1.79% (inactive).

As to `CCN(CC(=O)Nc1ccccc1C(F)(F)F)C(=O)CSCc1c(C)noc1C`, the activation result is “inactive”.

For `COc1ccc(Cl)cc1NC(=O)CN(C)Cc1ccc(OC)c(OC)c1`, the activation is -0.294% (inactive). Regarding `CC(C)Cc1ccc(S(=O)(=O)N2CCN(C(=O)c3ccco3)CC2)cc1`, the activation was -6.25% (inactive). For `Cc1ccc(Cl)cc1NC(=O)C1CCCN(c2cnccn2)C1` (stereo not drawn), the activation is -2.5% (inactive). Consider `Cc1ccnc(NC(=O)CCC(=O)N(CC(=O)NCc2ccccc2)Cc2ccco2)c1`, for which the activation was -0.537% (inactive). `CCC1CCCCN1C(=O)Nc1cccc(NC(=O)N2CCCCC2CC)c1` (stereo not drawn): the activation result was “inactive”. For the molecule `CC(=O)OCCN(CCCn1c(-c2ccncc2)nc2ccccc21)c1nc(-c2ccc(C)cc2)cs1`, the activation is -0.447% (inactive). As for `CCCCn1nnnc1NCc1cc(OC)c(OC)c(OC)c1`, the entry is “inactive”. `COc1ccc(NC(=O)CN2C(=O)C(c3ccccc3)=NC23CCCCCC3)cc1OC`: the activation is -0.396% (inactive). Turning to `Cc1cc(=O)oc2cc(OC(C)C(=O)Nc3ccc(N4CCOCC4)cc3)ccc12` (stereo not drawn), the activation entry is “inactive”. On to `CCN(CC)c1nc(-c2ccccc2)cc(C(F)(F)F)c1C#N`, for which the activation was 17.9% (active). With `COc1ccc(CNC(=O)C(c2ccc(O)cc2)N(Cc2ccco2)C(=O)c2snc(C(N)=O)c2N)cc1` (stereo not drawn), the activation is 0.29% (inactive). `Cc1cccc(N2CCN(C(C)C(=O)N3CCc4ccccc43)CC2)c1C` (stereo not drawn): the activation is -0.336% (inactive). With `Cc1ccc(SCC(=O)c2sc(-c3ccccc3)nc2C)cc1`, the activation is 25% (active). Take `CC(=O)N1C(=O)C2(Nc3ccccc3N2)c2ccccc21`: the activation entry was “inactive”. For `O=C(Nc1ccc2oc(-c3ccc4ccccc4c3)nc2c1)c1cccs1`, the activation is 25% (active). For `COc1ccccc1C(=O)NC(CCSC)C(=O)NNC(=O)c1csc(N2CCOCC2)n1` (stereo not drawn), the activation entry is “inactive”. `CCN1CN(Cc2ccccc2)CNC1=S`: the activation result was “inactive”. In the case of `CC(C)c1ccc(NC(=O)CCN2C(=O)c3ccc([N+](=O)[O-])cc3C2=O)cc1`, the activation was -0.342% (inactive).

Take `CC(C)CNC(=O)COC(=O)/C=C/c1ccco1`: the activation is 180% (active). Take `c1ccc(Cc2cc[n+](Cc3ccccc3)cc2)cc1`: the activation is -0.465% (inactive).

For `O=C(O)C1CCCN1c1nc(Cl)ccc1[N+](=O)[O-]` (stereo not drawn), the activation result is “inactive”. For `CCOc1ccc(Oc2nc(C)cc(OC)n2)nn1`, the activation is -0.469% (inactive).

Turning to `O=C(C1CCCN(S(=O)(=O)c2ccccc2)C1)N1CCN(c2ccc(F)cc2)CC1` (stereo not drawn), the activation entry is “inactive”. For the molecule `COC(=O)C1=C(C)NC(=O)NC1/C=C/c1ccccc1` (stereo not drawn), the activation was 33.3% (active). As for `COc1ccc2[nH]c(=O)c(CN(CC3CCCO3)C(=O)Nc3ccccc3)cc2c1` (stereo not drawn), the activation was -0.239% (inactive). With `CC(C)n1ncc2c(C(=O)N3CCN(Cc4cccs4)CC3)cc(C3CC3)nc21`, the activation was -0.459% (inactive). As for `O=S(=O)(c1cccc(C(F)(F)F)c1)N1CCN(c2cnccn2)CC1`, the activation result is “inactive”. Take `Cc1cc(C)nc(SCc2cn3c(C)cc(C)nc3n2)n1`: the activation is -0.12% (inactive). As to `O=C(NCc1cccs1)c1ccc(CS(=O)Cc2ccccc2Cl)o1` (stereo not drawn), the activation is -3.95% (inactive). As for `O=C(O)CCSc1nnc(-c2ccccc2)n1-c1ccccc1`, the activation is 4% (inactive). Take `CCCc1ccc(C(=O)[C@@H]2[C@@H](C(C)=O)N3c4ccc(F)cc4C=C[C@@H]3[C@@]23C(=O)Nc2ccccc23)cc1`: the activation was -0.383% (inactive). For the molecule `Cc1ccc(SCC(=O)Nc2nncs2)cc1`, the activation entry was “inactive”.

Consider `COc1cc(N/C=C2\CC(=O)NC(C)=C2C#N)cc(OC)c1OC`, for which the activation is -0.38% (inactive).

On to `CC(CCc1ccccc1)NCC(O)c1cccc([N+](=O)[O-])c1` (stereo not drawn), for which the activation is -0.322% (inactive). Consider `O=C(Nc1ccc2c(c1)CCC2)c1cccc(S(=O)(=O)Nc2ccccc2Cl)c1`, for which the activation was 0.69% (inactive). For the molecule `CCCCCCn1c(=O)n2n(c1=O)C[C@]1(OC(=O)NCc3ccc(OC)c(OC)c3)CN(S(=O)(=O)c3ccc(C)cc3)C[C@]1(O)C2`, the activation is -2.08% (inactive). For the molecule `CC(=O)Nc1ccc(Oc2ccc3c(c2)C(=O)NC3=O)cc1`, the activation was 0.165% (inactive).

Take `CCN(CC(=O)NCc1ccc(Cl)cc1)C(=O)c1c(C)noc1C`: the activation entry is “inactive”. Regarding `CCCc1nc2ccccc2c(C(=O)OCc2nnc(-c3cc(OC)c(OC)c(OC)c3)o2)c1CC`, the activation was -0.28% (inactive).

On to `COc1ccc(NC(=O)CN(C)C(=O)CNC(=O)C2CCCCC2)cc1`, for which the activation is 1.72% (inactive). Take `O=C(NC1CCN(C(=S)NCc2ccco2)CC1)c1ccc(F)cc1`: the activation result is “inactive”. As for `COc1ccc(C(C)C)cc1-c1ccc2nncn2c1`, the activation is -1.12% (inactive). As for `Cc1c(Br)c([N+](=O)[O-])nn1CC(=O)Nc1sc2c(c1C(=O)OC(C)C)CCC(C)C2` (stereo not drawn), the activation was -0.23% (inactive). For `CC(C)CC(=O)N1CCN(Cc2ccccc2Br)CC1`, the activation was 144% (active). With `COc1ccc(-c2coc3c(C(=O)NC(C)C)cccc23)c(C)c1`, the activation is -0.54% (inactive). For `CCC(=O)NC(NCC1CCCO1)C(Cl)(Cl)Cl` (stereo not drawn), the activation is 16.7% (active). Regarding `COC(=O)Cc1ccc(OCC(=O)Nc2ccc(OC(F)(F)F)cc2)cc1`, the activation is -0.392% (inactive). For `O=C(O)c1cc(S(=O)(=O)Nc2ccc3cn[nH]c3c2)ccc1Br`, the activation is -0.342% (inactive). As to `CCOc1ccc(S(=O)(=O)N/N=C(\C)c2ccc(Cl)c(Cl)c2Cl)cc1`, the activation result is “inactive”.

For the molecule `CC(C)CN(C(=O)Cn1c(=O)cnc2ccccc21)C1CCS(=O)(=O)C1` (stereo not drawn), the activation was -2.94% (inactive).

As for `CN(CC(=O)NC1CCCCC1)S(=O)(=O)c1cccc2cccnc12`, the activation is -0.233% (inactive).

In the case of `CCC(=O)c1c[nH]c(C(=O)NCC2CCCO2)c1` (stereo not drawn), the activation is -0.144% (inactive). `COc1ccc(CNc2nnnn2C)cc1`: the activation was 25.8% (active). For the molecule `CCN(CC(=O)NCc1ccc(Cl)cc1)C(=O)CSc1ccccc1`, the activation is 39.3% (active). On to `CCNC(=O)C1(C)CCN(Cc2ccc(C(=O)OCC)o2)C1` (stereo not drawn), for which the activation is -0.406% (inactive). As to `Cc1cccc(CN2CCC(n3nccc3NC(=O)c3ccccc3C)CC2)n1`, the activation is -0.82% (inactive).

With `COP1(=O)C[C@@H](O)[C@@H](O)[C@@H](COCc2ccccc2)O1` (stereo partly drawn), the activation entry was “inactive”.

With `NNC(=O)c1nnn(-c2nonc2N)c1CN1CCCC1`, the activation was 67.1% (active). Consider `COc1ccc(-n2ncc3c2CC(C)(C)CC3NC(=O)CCc2c(C)noc2C)cc1` (stereo not drawn), for which the activation was -0.606% (inactive). `CN(C)c1ccc(CSc2ccccc2)cc1`: the activation entry is “inactive”.

The values above are taken from PubChem BioAssay AID588436 (Broad Institute, 2011).
